# Results: PubChem BioAssay AID1069 (NMMLSC, 2008)
# Calls of active or inactive are those of the source.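 The calls were made as follows: active = high combined rank on largest and smallest cell-count-weighted shift across three tests, rank score above 45, floors 50 and 25 (some results past the limit were not filed as active); inactive = the rest.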
# Assay: LNCaP granularity increase inducers, single-point recheck – cell-based, side scatter shift, flow cytometry, confirmation (AID 1069);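 also: LNCaP human prostate cancer cells in low-serum medium with charcoal-stripped FBS; percent of cells with raised granularity gated so DMSO controls show 10%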
# Settings: LNCaP differentiation, 4 d, stronger effect = higher value
Compound,side scatter shift (at 100 µM),"side scatter shift (side scatter shift, at 10 µM) [%]"
Cc1oc(-c2ccccc2F)nc1CN1CCC(C(=O)NC2CC2)CC1,13.5% (inactive),2.4
Cc1oc(-c2cccc(Cl)c2)nc1CN1CCC(C(=O)NCc2cccnc2)CC1,28.9% (inactive),8.3
O=S(=O)(Nc1cccc2ncccc12)c1cccs1,14.3% (inactive),5.95
O=C(Cc1ccc(-n2cccc2)cc1)NCc1cccs1,28.8% (inactive),13.2
O=C(Nc1c(C(=O)N2CCOCC2)cnn1-c1ccccc1)c1ccco1,7.5% (inactive),5.15
Cc1ccccc1-c1nc(CN2CCCC(C(=O)NCc3cccnc3)C2)c(C)o1 (configuration not stated),13.7% (inactive),7.35
O=C(Cn1ccc2ccccc2c1=O)NCCC(=O)N1CCN(c2cccc(C(F)(F)F)c2)CC1,5.2% (inactive),2.4
CN1CCN(CC(=O)Nc2ccc(Cl)cc2Cl)CC1,23.1% (inactive),6.1
Cc1nc2ncnn2c(C)c1CCC(=O)NCCCN1CCN(c2cccc(Cl)c2)CC1,37.9% (inactive),8.55
CCN1CCN(C(c2cccs2)C(C)NS(=O)(=O)c2ccc(Br)cc2)CC1 (configuration not stated),82.4% (inactive),17.8
Cc1oc(-c2ccc(Cl)cc2)nc1CN1CCCC(C(=O)NCc2cccnc2)C1 (configuration not stated),25% (inactive),7.2
CCOC(=O)Cn1nc(-c2ccc(Cl)cc2)cc1N,11.4% (inactive),4.7
O=C(NCc1ccc(Cl)cc1)c1noc2c1CCCC2,8% (inactive),3.3
Cc1ccc2[nH]c(=O)c3cc(C(=O)N(C)Cc4ccco4)sc3c2c1,4.2% (inactive),11.1
O=C(c1ccccc1)c1ccc(N2CCNCC2)cc1,63% (active),7.95
Cc1noc(/C=C/c2ccco2)c1S(=O)(=O)N1CCC(C(=O)N2CCc3ccccc3C2)CC1,54.6% (active),7.3
COc1ccc(-c2cc(-c3ccc(F)cc3)nc(N3CCN(C)CC3)n2)cc1,33.3% (inactive),14.8
CCCS(=O)(=O)N1CCCC(C(=O)NCCCN2CCN(c3ccccc3F)CC2)C1 (configuration not stated),35.5% (inactive),5.95
CC(C)Cc1nc2oc3c(N4CCN(CCO)CC4)ncnc3c2c2c1CCCC2,33.3% (inactive),5.25
O=C(NCC1CCCO1)C1CC(c2ccc(Cl)c(Cl)c2)=NO1 (configuration not stated),8.2% (inactive),2.4
Cc1ccc(-n2nc3cc(Cl)c(NC(=O)c4ccco4)cc3n2)cc1,20.7% (inactive),2.8
O=C(NC1CCCC1)C1CCN(S(=O)(=O)c2cccc3cccnc23)CC1,15.9% (inactive),1.65
COCCn1c(=O)[nH]c2cc(C(=O)NCCCN3CCN(c4ccc(F)cc4)CC3)ccc2c1=O,37.9% (inactive),6.5
O=C(CCn1c(=O)oc2ccccc21)NCCCN1CCN(c2ccc(F)cc2)CC1,25.4% (inactive),4.25
CSc1nc2ccc(Nc3nc(N4CCOCC4)nc(N4CCOCC4)n3)cc2s1,14.6% (inactive),5.1
CCc1ccc(-c2nc(CN3CCC(C(=O)NCCN(CC)c4ccccc4)CC3)c(C)o2)cc1,50% (inactive),24.1
